# The full data set covers some 7,900 targets. This sample favours those with a hit. About 0.6% of all pairs of compound and target were hits. A number with no mark means an inactive call.
# What was measured:
# Experiment in all cases: log2 fold change, soluble protein after heating vs DMSO (PISA); higher = thermal stabilisation; K562 cells, 10 uM, 30 min; active = over 0.2 and 3.5 SD of the protein, either way, in both replicates (recomputed)
# saracatinib = compound: CN1CCN(CCOc2cc(OC3CCOCC3)c3c(Nc4c(Cl)ccc5c4OCO5)ncnc3c2)CC1 [saracatinib]
# How it was run: (§1)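 Aliquots of K562 cells (2×10^6 cells/mL) treated with 10 μM compound for 30 min were heated for 3 min over 48°C-58°C. After pooling and extraction in PBS with 0.5% NP-40 at 4°C, soluble protein from a 21,000xg, 90 min spin was quantified by TMTpro 16plex LC-MS/MS with channel sums equalised. Thermal stability is expressed against control samples, from duplicates, as a log2 fold change.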
# sotrastaurin = compound: CN1CCN(c2nc(C3=C(c4c[nH]c5ccccc45)C(=O)NC3=O)c3ccccc3n2)CC1 [sotrastaurin]
# How it was run: as §1
# alvocidib = compound: CN1CC[C@H](c2c(O)cc(O)c3c(=O)cc(-c4ccccc4Cl)oc23)[C@H](O)C1 [alvocidib]
# How it was run: as §1
# Tubastatin A = compound: CN1CCc2c(c3ccccc3n2Cc2ccc(C(=O)NO)cc2)C1 [Tubastatin A]
# How it was run: as §1
# [1] = compound: CNC(=O)C1=CC=CC=C1NC2=NC(=NC=C2Cl)NC3=C(C=C(C=C3)N4CCOCC4)OC
# How it was run: as §1
# defactinib = compound: CNC(=O)c1ccc(Nc2ncc(C(F)(F)F)c(NCc3nccnc3N(C)S(C)(=O)=O)n2)cc1 [defactinib]
# How it was run: as §1
# rucaparib = compound: CNCc1ccc(-c2[nH]c3cc(F)cc4c3c2CCNC4=O)cc1 [rucaparib]
# How it was run: as §1
# [2] = compound: CNc1nc(-c2ccc3c(N)n[nH]c3c2)cc(N2C[C@@H](C(=O)NC3CCCCC3)CC[C@H]2C)n1
# How it was run: as §1
# encorafenib = compound: COC(=O)N[C@@H](C)CNc1nccc(-c2cn(C(C)C)nc2-c2cc(Cl)cc(NS(C)(=O)=O)c2F)n1 [encorafenib]
# How it was run: as §1
# [3] = compound: COC(=O)[C@H](CCSC)NC(=O)C1=C(C=C(C=C1)NC[C@H](CS)N)C2=CC=CC=C2
# How it was run: as §1
# [4] = compound: COC1=CC=C(C=C1)CN2C=CC3=C2C=C(C=C3)C(=O)NO
# How it was run: as §1
# filanesib = compound: CON(C)C(=O)N1N=C(c2cc(F)ccc2F)S[C@@]1(CCCN)c1ccccc1 [filanesib]
# How it was run: as §1
# zotarolimus = compound: CO[C@H]1C[C@@H]2CC[C@@H](C)[C@@](O)(O2)C(=O)C(=O)N2CCCC[C@H]2C(=O)O[C@H]([C@H](C)C[C@@H]2CC[C@H](n3cnnn3)[C@H](OC)C2)CC(=O)[C@H](C)/C=C(\C)[C@@H](O)[C@@H](OC)C(=O)[C@H](C)C[C@H](C)/C=C/C=C/C=C/1C [zotarolimus]
# How it was run: as §1
# idasanutlin = compound: COc1cc(C(=O)O)ccc1NC(=O)[C@@H]1N[C@@H](CC(C)(C)C)[C@](C#N)(c2ccc(Cl)cc2F)[C@H]1c1cccc(Cl)c1F [idasanutlin]
# How it was run: as §1
# alisertib = compound: COc1cc(Nc2ncc3c(n2)-c2ccc(Cl)cc2C(c2c(F)cccc2OC)=NC3)ccc1C(=O)O [alisertib]
# How it was run: as §1
# [5] = compound: COc1cc2nc(-c3cc(F)ccc3O)nc(N[C@@H]3CNC[C@H]3C(C)(C)O)c2cc1OC
# How it was run: as §1
# gefitinib = compound: COc1cc2ncnc(Nc3ccc(F)c(Cl)c3)c2cc1OCCCN1CCOCC1 [gefitinib]
# How it was run: as §1
# [6] = compound: COc1cccc2cc(-c3nc([C@H]4CC[C@H](C(=O)O)CC4)n4ncnc(N)c34)[nH]c12
# How it was run: as §1
# lapatinib = compound: CS(=O)(=O)CCNCc1ccc(-c2ccc3ncnc(Nc4ccc(OCc5cccc(F)c5)c(Cl)c4)c3c2)o1 [lapatinib]
# How it was run: as §1
# pictilisib = compound: CS(=O)(=O)N1CCN(Cc2cc3nc(-c4cccc5[nH]ncc45)nc(N4CCOCC4)c3s2)CC1 [pictilisib]
# How it was run: as §1
# Sequence of UniProt P08047 (P08047 whole entry, looked up): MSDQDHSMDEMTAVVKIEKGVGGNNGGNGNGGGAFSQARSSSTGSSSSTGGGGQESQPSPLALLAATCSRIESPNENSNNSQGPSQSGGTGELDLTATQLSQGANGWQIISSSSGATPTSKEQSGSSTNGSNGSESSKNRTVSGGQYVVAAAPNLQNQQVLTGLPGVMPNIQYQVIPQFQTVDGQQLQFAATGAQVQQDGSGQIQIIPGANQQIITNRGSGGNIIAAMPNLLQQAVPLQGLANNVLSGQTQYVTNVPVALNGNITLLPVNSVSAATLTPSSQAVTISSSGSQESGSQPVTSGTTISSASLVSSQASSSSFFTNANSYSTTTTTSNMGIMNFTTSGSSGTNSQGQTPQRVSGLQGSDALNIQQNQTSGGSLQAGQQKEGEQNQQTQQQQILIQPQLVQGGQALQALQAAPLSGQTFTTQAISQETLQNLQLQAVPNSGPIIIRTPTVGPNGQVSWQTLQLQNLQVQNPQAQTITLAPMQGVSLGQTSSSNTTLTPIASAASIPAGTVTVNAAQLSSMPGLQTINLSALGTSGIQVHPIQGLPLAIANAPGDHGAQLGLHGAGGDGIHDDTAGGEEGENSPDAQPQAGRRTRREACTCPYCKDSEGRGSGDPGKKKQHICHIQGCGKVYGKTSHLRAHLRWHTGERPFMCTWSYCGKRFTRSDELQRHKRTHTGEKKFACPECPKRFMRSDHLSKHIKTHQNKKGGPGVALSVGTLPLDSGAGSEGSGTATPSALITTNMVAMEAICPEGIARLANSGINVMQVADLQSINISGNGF
# Sequence of UniProt O75663 (O75663 whole entry, looked up): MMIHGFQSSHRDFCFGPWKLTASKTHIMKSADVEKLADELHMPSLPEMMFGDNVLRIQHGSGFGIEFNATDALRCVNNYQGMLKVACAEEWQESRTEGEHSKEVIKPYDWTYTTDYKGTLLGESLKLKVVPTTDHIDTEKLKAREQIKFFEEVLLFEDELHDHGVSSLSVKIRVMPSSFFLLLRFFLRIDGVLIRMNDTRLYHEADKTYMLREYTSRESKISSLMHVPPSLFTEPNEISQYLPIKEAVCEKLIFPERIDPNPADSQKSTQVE
# Sequence of UniProt Q05519 (Q05519 whole entry, looked up): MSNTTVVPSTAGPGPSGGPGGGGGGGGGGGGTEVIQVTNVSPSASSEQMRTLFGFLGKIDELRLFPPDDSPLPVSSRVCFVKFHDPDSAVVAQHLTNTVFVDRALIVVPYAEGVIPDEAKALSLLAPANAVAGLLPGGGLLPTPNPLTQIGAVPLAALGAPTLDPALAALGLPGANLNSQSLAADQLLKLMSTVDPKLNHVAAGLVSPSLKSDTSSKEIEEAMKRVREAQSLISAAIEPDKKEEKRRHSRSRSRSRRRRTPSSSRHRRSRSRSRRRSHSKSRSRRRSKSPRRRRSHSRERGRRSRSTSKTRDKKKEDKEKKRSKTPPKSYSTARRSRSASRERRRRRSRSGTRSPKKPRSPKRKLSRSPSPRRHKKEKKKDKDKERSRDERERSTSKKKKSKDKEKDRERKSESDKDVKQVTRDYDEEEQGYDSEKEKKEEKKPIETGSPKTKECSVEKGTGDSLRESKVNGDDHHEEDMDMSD
# Sequence of UniProt Q92797 (Q92797 whole entry, looked up): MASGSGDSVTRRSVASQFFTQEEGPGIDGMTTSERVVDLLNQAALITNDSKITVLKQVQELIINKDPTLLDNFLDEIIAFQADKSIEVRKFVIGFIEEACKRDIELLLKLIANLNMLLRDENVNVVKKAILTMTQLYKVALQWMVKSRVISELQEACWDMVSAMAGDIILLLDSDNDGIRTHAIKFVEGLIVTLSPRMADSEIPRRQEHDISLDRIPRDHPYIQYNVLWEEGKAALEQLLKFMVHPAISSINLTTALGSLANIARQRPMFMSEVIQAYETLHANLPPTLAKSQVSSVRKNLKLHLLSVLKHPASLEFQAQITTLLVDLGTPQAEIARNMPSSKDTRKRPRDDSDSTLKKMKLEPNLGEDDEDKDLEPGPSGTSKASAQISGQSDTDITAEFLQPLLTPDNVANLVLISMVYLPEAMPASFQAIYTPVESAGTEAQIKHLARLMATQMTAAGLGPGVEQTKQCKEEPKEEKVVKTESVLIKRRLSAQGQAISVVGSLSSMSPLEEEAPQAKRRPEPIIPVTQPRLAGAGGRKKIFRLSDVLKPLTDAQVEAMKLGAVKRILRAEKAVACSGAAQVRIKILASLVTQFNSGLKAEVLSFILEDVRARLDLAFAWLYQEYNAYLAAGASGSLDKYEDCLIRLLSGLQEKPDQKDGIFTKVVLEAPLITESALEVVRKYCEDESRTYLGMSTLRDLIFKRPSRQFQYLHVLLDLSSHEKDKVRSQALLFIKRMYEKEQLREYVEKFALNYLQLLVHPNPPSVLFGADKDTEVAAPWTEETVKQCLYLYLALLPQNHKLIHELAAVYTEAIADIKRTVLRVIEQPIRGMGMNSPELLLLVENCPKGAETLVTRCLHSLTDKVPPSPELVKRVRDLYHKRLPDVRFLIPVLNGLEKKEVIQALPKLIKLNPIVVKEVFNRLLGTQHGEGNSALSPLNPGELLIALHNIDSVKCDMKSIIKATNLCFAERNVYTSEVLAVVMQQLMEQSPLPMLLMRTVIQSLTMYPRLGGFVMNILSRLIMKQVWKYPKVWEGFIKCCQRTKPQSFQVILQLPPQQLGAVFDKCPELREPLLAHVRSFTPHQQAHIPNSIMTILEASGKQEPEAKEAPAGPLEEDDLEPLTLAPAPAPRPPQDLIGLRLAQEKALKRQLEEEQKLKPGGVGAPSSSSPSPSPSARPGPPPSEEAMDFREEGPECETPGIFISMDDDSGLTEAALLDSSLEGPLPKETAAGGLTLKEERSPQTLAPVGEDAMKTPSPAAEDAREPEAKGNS
# Sequence of UniProt Q9H2K8 (Q9H2K8 whole entry, looked up): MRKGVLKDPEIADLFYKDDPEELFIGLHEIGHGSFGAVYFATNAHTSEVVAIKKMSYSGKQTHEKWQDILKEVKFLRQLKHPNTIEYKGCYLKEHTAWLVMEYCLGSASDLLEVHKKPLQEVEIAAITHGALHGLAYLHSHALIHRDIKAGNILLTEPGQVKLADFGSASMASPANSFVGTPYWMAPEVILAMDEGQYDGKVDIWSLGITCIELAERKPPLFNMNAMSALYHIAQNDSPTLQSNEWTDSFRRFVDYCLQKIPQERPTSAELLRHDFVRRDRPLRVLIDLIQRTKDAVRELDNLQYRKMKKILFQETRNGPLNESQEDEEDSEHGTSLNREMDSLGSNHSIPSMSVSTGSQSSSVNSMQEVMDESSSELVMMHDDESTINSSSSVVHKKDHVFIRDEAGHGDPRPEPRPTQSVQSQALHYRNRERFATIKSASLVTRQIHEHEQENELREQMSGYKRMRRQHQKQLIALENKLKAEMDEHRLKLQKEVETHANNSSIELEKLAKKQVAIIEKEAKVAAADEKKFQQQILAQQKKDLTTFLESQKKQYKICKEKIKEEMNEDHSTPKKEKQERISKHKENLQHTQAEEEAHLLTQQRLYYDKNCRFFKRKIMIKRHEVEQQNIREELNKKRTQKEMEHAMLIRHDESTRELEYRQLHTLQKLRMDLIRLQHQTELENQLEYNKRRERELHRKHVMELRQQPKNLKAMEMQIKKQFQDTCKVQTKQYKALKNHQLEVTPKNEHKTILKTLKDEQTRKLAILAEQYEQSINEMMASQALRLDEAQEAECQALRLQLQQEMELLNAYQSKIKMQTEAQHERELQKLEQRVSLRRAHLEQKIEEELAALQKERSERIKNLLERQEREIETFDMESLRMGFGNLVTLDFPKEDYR
# Sequence of UniProt Q8WU79 (Q8WU79 whole entry, looked up): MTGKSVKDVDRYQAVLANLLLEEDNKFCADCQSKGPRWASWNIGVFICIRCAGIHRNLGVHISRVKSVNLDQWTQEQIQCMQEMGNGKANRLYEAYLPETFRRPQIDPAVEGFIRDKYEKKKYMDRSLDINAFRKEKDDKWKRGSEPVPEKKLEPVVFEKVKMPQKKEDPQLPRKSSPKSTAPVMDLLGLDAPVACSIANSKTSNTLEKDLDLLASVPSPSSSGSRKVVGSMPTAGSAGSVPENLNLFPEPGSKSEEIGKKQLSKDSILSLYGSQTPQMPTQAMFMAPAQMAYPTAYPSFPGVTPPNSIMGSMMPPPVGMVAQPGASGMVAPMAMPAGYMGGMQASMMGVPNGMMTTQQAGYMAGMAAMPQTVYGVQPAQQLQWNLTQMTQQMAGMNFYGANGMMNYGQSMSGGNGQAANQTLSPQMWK
# Sequence of UniProt P51687 (P51687 whole entry, looked up): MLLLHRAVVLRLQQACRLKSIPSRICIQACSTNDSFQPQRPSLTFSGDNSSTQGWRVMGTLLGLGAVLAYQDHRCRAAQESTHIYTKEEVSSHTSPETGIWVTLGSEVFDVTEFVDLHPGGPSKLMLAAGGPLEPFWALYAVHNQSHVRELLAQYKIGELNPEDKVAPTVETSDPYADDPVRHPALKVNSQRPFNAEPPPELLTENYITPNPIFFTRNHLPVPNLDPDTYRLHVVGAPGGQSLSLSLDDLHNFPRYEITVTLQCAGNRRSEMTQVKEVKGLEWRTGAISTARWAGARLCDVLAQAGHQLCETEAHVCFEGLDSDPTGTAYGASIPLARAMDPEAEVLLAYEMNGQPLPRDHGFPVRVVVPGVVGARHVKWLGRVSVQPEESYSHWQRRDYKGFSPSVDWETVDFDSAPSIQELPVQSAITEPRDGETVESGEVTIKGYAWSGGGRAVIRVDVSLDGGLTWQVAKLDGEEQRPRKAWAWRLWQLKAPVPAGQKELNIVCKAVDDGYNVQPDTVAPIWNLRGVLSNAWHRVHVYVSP
# Sequence of UniProt Q9Y5W9 (Q9Y5W9 whole entry, looked up): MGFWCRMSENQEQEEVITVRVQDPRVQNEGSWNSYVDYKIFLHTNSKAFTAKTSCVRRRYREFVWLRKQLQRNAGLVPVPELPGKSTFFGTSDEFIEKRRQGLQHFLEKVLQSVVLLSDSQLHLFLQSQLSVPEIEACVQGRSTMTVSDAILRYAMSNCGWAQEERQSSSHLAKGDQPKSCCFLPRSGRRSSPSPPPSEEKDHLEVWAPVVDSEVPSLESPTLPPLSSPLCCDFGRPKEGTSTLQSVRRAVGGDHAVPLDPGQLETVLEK
Target,log2 fold change (saracatinib),log2 fold change (sotrastaurin),log2 fold change (alvocidib),log2 fold change (Tubastatin A),log2 fold change [1],log2 fold change (defactinib),log2 fold change (rucaparib),log2 fold change [2],log2 fold change (encorafenib),log2 fold change [3],log2 fold change [4],log2 fold change (filanesib),log2 fold change (zotarolimus),log2 fold change (idasanutlin),log2 fold change (alisertib),log2 fold change [5],log2 fold change (gefitinib),log2 fold change [6],log2 fold change (lapatinib),log2 fold change (pictilisib)
SP1 (UniProt P08047),0.022,0.016,0.023,-0.054,-0.015,0.01,0.066,-0.023,-0.019,0.025,-0.064,0.022,-0.033,-0.002,-0.025,-0.007,-0.043,0.005,-0.004,0.142
SLC35A1 (UniProt P78382),0.038,0.015,0.006,-0.038,-0.016,-0.198,0.048,-0.112,0.043,-0.211,0.048,-0.021,-0.138,-0.051,-0.063,-0.097,0.06,0.06,-0.028,
SUOX (UniProt P51687),0.02,0.013,-0.047,-0.031,-0.01,0.031,-0.037,-0.022,0.001,0.042,-0.321,-0.014,0.02,0.013,-0.014,0.088,0.007,0.022,-0.088,0.158
SNX11 (UniProt Q9Y5W9),-0.055,-0.055,-0.135,-0.014,0.011,-0.02,-0.001,0.055,-0.074,0.002,0.025,-0.128,0.043,-0.008,-0.062,-0.15,-0.05,0.038,0.014,-0.173
SRSF11 (UniProt Q05519),0.062,-0.059,-0.209,0.015,-0.243,-0.174,0.005,-0.089,-0.016,-0.045,0.084,0.093,0.012,-0.021,-0.079,0.017,0.023,0.018,0,-0.164
SYMPK (UniProt Q92797),-0.058,-0.205,-0.2,0.258,0.008,-0.245,0.09,0.007,0.079,-0.022,0.069,-0.102,0.07,-0.127,0.047,0.036,0.107,0.025,-0.045,0.155
STK38 (UniProt Q15208),-0.02,-0.055,-0.12,-0.016,-0.073,-0.127,0.058,0.005,0.104,-0.064,0.029,-0.024,0.036,-0.009,0.007,-0.006,-0.038,-0.01,-0.001,0.146
TANK (UniProt Q92844),0.118,0.033,0.081,0.03,0.236,0.045,-0.016,0.052,0.064,-0.03,0.017,0.03,-0.024,0.02,-0.028,0.097,-0.032,0.048,-0.015,0.027
THADA (UniProt Q6YHU6),0,-0.104,-0.095,0.073,-0.036,-0.079,-0.017,0.047,0.09,-0.014,0.019,-0.18,-0.008,-0.081,-0.022,-0.03,-0.031,0.014,0.012,-0.014
SMAP2 (UniProt Q8WU79),-0.047,-0.052,-0.057,0.029,0.107,-0.12,0.114,-0.026,0.087,-0.043,-0.029,0.048,0.045,-0.039,0.11,0.247 (active),0.043,-0.072,-0.009,-0.015
TAOK3 (UniProt Q9H2K8),-0.002,-0.089,-0.062,0.042,-0.031,-0.109,-0.013,0.019,0.052,-0.044,0.047,0.014,0.002,-0.003,-0.038,-0.049,0.001,-0.011,0.061,-0.001
SLC30A10 (UniProt Q6XR72),-0.075,0.031,-0.031,0.008,-0.025,0.012,-0.073,-0.036,0.001,-0.011,0.06,0.032,-0.02,0.005,-0.12,0.003,0.095,0.032,0.001,0.095
SRSF3 (UniProt P84103),0.019,0.079,0.265,-0.026,-0.053,0.235,0.257,-0.022,0.023,0.032,-0.226,0.193,-0.054,0.217,-0.101,-0.011,-0.026,-0.009,-0.006,-0.018
TIPRL (UniProt O75663),-0.028,-0.056,-0.119,0,0.009,-0.049,0.013,-0.001,0.035,-0.014,0.011,-0.063,-0.013,-0.104,0.014,0.043,-0.034,-0.009,-0.009,0.034
TECR (UniProt Q9NZ01),-0.018,-0.007,-0.02,-0.035,-0.07,-0.022,0.03,-0.017,0.045,-0.028,-0.031,-0.169,-0.041,-0.111,-0.028,-0.102,-0.027,0.034,-0.012,-0.102
SRSF10 (UniProt O75494),-0.002,0.041,0.338,-0.009,-0.053,0.233,0.314,0.068,0.133,0.14,-0.102,0.424,-0.157,0.388,-0.099,-0.169,-0.009,-0.056,0.101,-0.042
